This test concerns LXRb homodimer (NR concentration 270 nM). As to the kind of experiment: PBM binding z-score (relative to random genomic background probes); higher = stronger binding; sequences stand for … in GC…GCGATTGACAGCGTAGAATGAAGG
The method in brief:
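On custom Agilent 4×180K arrays, double-stranded probes with 34-nt variable regions carried direct-repeat seeds, single-nucleotide variants, half-site ablations or random human genomic background. Ligand-free nuclear receptor dimers were applied for 1 h, and binding was read with antibodies against each partner (one per run). Binding z-scores come from regression-normalized fluorescence, with the random background probes as reference.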
For the sequence AATACAGGGTCATCGTAGGCCAGAGAACGCACAG, the PBM binding z-score worked out at 1.09.
For the sequence CCGACTGGGGCATAAGGTTACGATAAGCCAGCCC, the PBM binding z-score was -1.42.
The same measure for CGTCCAAGGTCAGAGAGGTAAGTGAATGCCGAGT: -0.0952; for TCGAGTAGGTTACCAATGGGGCGTTCAGCTTTCT: -0.564.
Then CCTCCTGGGCCAAAGGTCATTGATTCCAATGCTC, with 0.666; and GCGACTGGGGCATCAGGAGGTTACCATAACTTAA, with -1.05; and CCTATTAGTTGACCATAAGGGCAACGGAAGCTCG, with 0.609.
The same measure for CAAACTAGGTCAACGGAAGGTCAAAGTCCGCATG: 1.55; for ACTATTAGTTGAGACGCGGGCAACCGATAGGTTG: 0.193; for ACTAGTTAGTCAGCTGAGGTCACACACAATTCGG: 0.931.
Turning to ATCGAAAGGTCGAAGGTGAATATACCCACCCGAA, the PBM binding z-score was 0.763.
Then ATATCTAGGTTAGCTGGGGTCATTCAGACTAGGC, with 2.06; and TCTTGTAGATCAAGCAGGTTAAGAAGGCCTGAGT, with -0.745.
Then CCAGACAGGTTAAAGGTAACTCAGTCTGGTACGC, with -0.137; and TCTTGTAGATCAAAGGTTAAGTAAGCCGAAGCCT, with 0.0721.
Then TCTGCAAGGTCAGTTGGTCAGCTAACGAGCTGCC, with 1.17; and TTACCAAGGTGAAGGTCGCTGATCCCTCTGTAGA, with -1.18.
For the sequence ACTTACGGGGCAACGAGGTTATAGCACGCGTATA, the PBM binding z-score came to 0.511.
Sequence TCTGCTAGGTCAACGATGGTCAGCCAATCTGCTA registered a PBM binding z-score of -0.0158.
The same measure for ATCTCTACGTAACCAAGTTCAGTGAATGCCGAAC: 1.1; for GCTATTAGTTGAAAGGGCATCCGAATGATTCTCG: 0.0114; for CGAACTAGGTCGTTGACAGGACAGTGAATAGTAA: -0.626.

For the origin of these results see the supplement of paper PMC6555819.
